# Screening results deposited in PubChem by National Center for Advancing Translational Sciences (NCATS).
# The list is not random: actives were taken first. Their share in the collection is about 0.46%.
# ASM inhibitor: human S-ASM enzyme inhibition | P17405 | Potency, µM (top dose mostly 57.5 µM), hits mostly inhibitors | AID 504937 | placental ASM, HMU-PC fluorogenic substrate, 60 min | actives 0.006% (n = 340,000)
#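 qHTS format. ASM enzyme prepared from human placenta hydrolyses the fluorogenic substrate HMU-PC0 (9 uM final) over 60 min at 37 °C after a 10 min compound preincubation.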
# GALK inh: galactokinase (human) inhibition | P51570 | Purified GALK, Kinase-Glo residual ATP luminescence | Potency, µM (top dose mostly 57.5 µM), usual class: inhibitors | actives 0.007% (n = 270,000) | AID 1868
# Target sequence (P51570 whole entry, looked up): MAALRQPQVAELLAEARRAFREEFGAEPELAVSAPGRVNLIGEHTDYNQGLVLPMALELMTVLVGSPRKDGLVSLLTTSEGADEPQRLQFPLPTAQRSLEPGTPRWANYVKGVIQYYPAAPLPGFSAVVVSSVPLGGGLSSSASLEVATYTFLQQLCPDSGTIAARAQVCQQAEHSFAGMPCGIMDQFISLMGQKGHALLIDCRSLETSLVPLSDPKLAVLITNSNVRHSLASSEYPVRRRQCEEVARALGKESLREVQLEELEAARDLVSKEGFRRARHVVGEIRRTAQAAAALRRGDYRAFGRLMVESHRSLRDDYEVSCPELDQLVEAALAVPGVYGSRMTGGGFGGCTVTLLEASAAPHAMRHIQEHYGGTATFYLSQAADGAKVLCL
#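 5 nM enzyme, 35 uM ATP, 100 uM galactose, 20 mM HEPES pH8.0, 5 mM MgCl2; 1 h RT; residual ATP by Kinase-Glo Plus luminescence, qHTS format.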
# Mito fusion yeast: mitochondrial division inhibition or fusion activation | S. cerevisiae fusion-defective mutant growth rescue, CellTiterGlo 48 h | Potency, µM (doses to about 46.1 µM), most hits filed as activators | actives 0.23% (n = 320,000) | AID 485298; note: nearly all actives have a fitted effect of over 45% in size
#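 Growth-rescue viability read-out: after 48 h at the non-permissive 37C in glycerol/ethanol YPEG, yeast mitochondrial fusion mutants are measured by CellTiterGlo luminescence; compounds (23 nl pinned per well) restoring growth score as division inhibitors or fusion activators.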
# TSG101-PTAP inh: blocks PTAP/TSG101 interaction to inhibit HIV-1 budding; Q99816; Fluorescence polarization, FITC-PTAP peptide / Tsg101 binding; Potency, µM (top dose mostly 115 µM), hits mostly inhibitors; 340,000 tested, under 10 active; AID 493005; active = well fitted inhibition curve with a large enough effect in the main read-out, with a control signal flat, not every such curve was filed as active; inconclusive = small, poorly fitted or top-dose-only effect, or effect the other way, or a change in a side signal; inactive = no such curve, though single readings can be large or run the other way
#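 Compounds were pin-transferred onto Tsg101 binding domain (10 uM final) in HEPES pH 7.5 buffer, then FITC-PTAP peptide was added at 50 nM final. After 20 min at RT, polarization reported peptide displacement across a qHTS concentration series.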
# AT treatment: potential ataxia-telangiectasia treatments restoring KAP-1 phosphorylation. F2112 A-T fibroblasts, KAP-1 phosphorylation AlphaLISA; neocarzinostatin DNA damage 30 min before lysis. Potency, µM (top dose mostly 57.5 µM), usual class: activators. actives 0.19% (n = 320,000). AID 485349; note: nearly all actives have a fitted effect of over 45% in size
#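 ATM-like activity read as KAP-1 phosphorylation via AlphaLISA donor/acceptor antibody pairs after lysis and 6 hr at 25C. Cells were ATM-null patient fibroblasts (F2112, hTERT), dosed 60 min, then exposed to the DSB inducer NCS for 30 min.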
# a7 integrin act: integrin-mediated muscular dystrophy alleviation activation | alpha7betagal myoblasts, beta-gal FDG fluorescence, 48 h | Potency, µM (top dose mostly 38.3 µM), actives largely listed as activators | actives 0.064% (n = 350,000) | AID 624291; note: nearly all actives have a fitted effect of over 60% in size
#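 alpha7betagal+/- myoblasts (passage 13, 250/well) treated 48 h at 37C with compounds at 1:260 dilution of DMSO stock. Lysed, then beta-galactosidase activity read as FDG fluorescence (ex 480/em 540) after 30 min, with pre-read for autofluorescence.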
# A number is an active result; - = inactive; ? = inconclusive; . = not tested or not shown; ! = not active in a repeat; [ ] = dose if it differs, or a comment. Unless noted, calls come from the whole dose curve; as a rule, active = well fitted curve in the direction sought with a large enough effect; inconclusive = small, poorly fitted or top-dose-only effect, or another doubt; inactive = no such curve, though single readings can be large; an effect the other way counts as inactive or inconclusive.
SMILES,ASM inhibitor,GALK inh,Mito fusion yeast,TSG101-PTAP inh,AT treatment,a7 integrin act
O=C(O)CC1OCC=C2CN3CCC45c6ccccc6NC4C1C2CC35 (stereo not drawn),-,-,-,-,-,-
CC(=O)N1CC(=O)Nc2ccc(Cl)cc2C1c1ccccc1 (stereo not drawn),-,-,-,-,25µM,-
C[C@H]1CNC(=O)c2c(C(=O)Nc3ccc(CNC(=O)OC(C)(C)C)cc3)ncn21,.,.,.,.,.,8.9µM
CN(N=O)c1cc(O)ccc1O,.,.,23µM,.,.,.
CCCNC(=O)c1c(N)n(Cc2ccco2)c2nc3ccccc3nc12,-,-,-,-,-,-
Nc1c(C(=O)NCC2CCCO2)c2nc3ccccc3nc2n1Cc1ccco1 (stereo not drawn),-,-,?,-,20µM,-
Fc1ccc(C2=CCN(C(c3cccs3)c3nnnn3CCc3ccccc3)CC2)cc1 (stereo not drawn),-,-,?,-,-,-
O=C(CN1CCN(C(=O)CNC(=O)c2ccc(-c3ccccc3)cc2)CC1)Nc1ccccc1Cl,.,.,.,.,.,-
CCC(C)(C)n1nnnc1C(c1cccs1)N1CC=C(c2ccc(F)cc2)CC1 (stereo not drawn),-,-,10µM,-,-,-
O=C(O)CC1OCC=C2CN3CCC45C6=CC(=O)C(=O)C([N+](=O)[O-])=C6NC4C1C2CC35 (stereo not drawn),-,10µM,-,-,-,-
c1ccc2sc(NC3=NCCN3)nc2c1,-,.,3.2µM,-,-,-
COC(=O)C1CN(C#N)N(c2ccc(Cl)cc2)C12c1ccccc1-c1ccccc12 (stereo not drawn),-,-,-,-,13µM,-
O=C(CSc1nnc(NC(=O)c2ccccc2[N+](=O)[O-])s1)NCc1ccco1,-,-,-,-,-,-
O=C(CN1CCCCC1)c1ccc(F)cc1,-,-,-,-,-,-
CC1(C)C[C@H]2C=C(C=O)[C@]3(C=O)C[C@]3(C)[C@H]2C1,-,.,-,-,3.5µM,-
COc1ccc(C(=O)CN2CCCCC2)cc1,-,-,-,-,-,13µM
CN1CC[C@@]2(C)c3cc(OC(=O)Nc4ccccc4)ccc3N(C)[C@@H]12,.,.,-,.,.,.
COc1cc2c(ccc3c4cc(OC)c(OC)cc4c[n+](C)c23)cc1O,-,.,.,-,.,-
COCCNC(=O)N1[C@H]2CC[C@@H]1C(C(=O)OC)=C(c1ccc(-c3ccccc3)c(F)c1)C2,-,.,-,.,-,-
O=C(c1cc(-c2ccc(Cl)cc2)n(-c2ccc(Cl)cc2Cl)n1)N1CCOCC1,28µM,-,-,-,-,-
COc1ccc2nc(NC3=NCCN3)sc2c1,-,-,?,-,-,-
O=C1C(=O)c2ccccc2-c2ccccc21,-,3.2µM,-,-,-,.
C=C(C=O)CC1CC(O)[C@]2(C)OC3C[C@@H]4OC5C[C@]6(C)O[C@]7(C)CCC8OC9C[C@]%10(C)OC(/C(C)=C\CO)C(O)CC%10OC9CC(C)C8OC7CC6O[C@]5(C)C/C=C\C4OC3CC2O1 (stereo partly drawn),-,.,-,-,-,-
Cc1ccc(NC(=O)c2snnc2C)cc1Cl,-,-,-,-,-,-
CCn1nc(-c2ccccc2)nc2c(=O)n(C)c(=O)nc1-2,-,0.89µM,-,?,-,-
SMILES,ASM inhibitor,GALK inh,Mito fusion yeast,TSG101-PTAP inh,AT treatment,a7 integrin act
COc1ccc2c(c[n+](C)c3c4cc5c(cc4ccc23)OCO5)c1OC,.,.,5.8µM,.,.,.
Nc1nnc(Sc2ncccc2[N+](=O)[O-])s1,-,-,-,-,-,-
COCCNC(=O)c1c(NC(=O)c2ccc(Br)o2)n(Cc2ccccc2)c2nc3ccccc3nc12,-,.,7.1µM,?,-,-
Cc1oc(-c2ccccc2)nc1CN1C(=O)CN=C(c2ccccc2)c2ccccc21,-,.,13µM,-,-,-
Cc1cccc(N2C(=O)NC(=O)/C(=C\C=C\c3ccco3)C2=O)c1,-,-,-,-,4µM,-
C=C(C=O)C[C@@H]1C[C@H](O)C2OC3C[C@]4(C)OC5/C=C\CC6OC7C(CC=CCC6OC5CCCC4OC3CC2O1)OC1CC2OC3CC(=O)OC3C[C@@H](C)C[C@@]2(C)OC1C[C@@H]7C (stereo partly drawn),-,-,.,-,25µM,-
COC(=O)C1C2c3ccccc3OC1(C)N=c1s/c(=C/c3cnn(C)c3)c(=O)n12 (stereo not drawn),-,-,13µM,-,-,-
CC(=O)C1C2c3ccccc3OC1(C)N=c1s/c(=C/c3cn(C)nc3C)c(=O)n12 (stereo not drawn),-,-,-,-,.,-
CC(C)c1ccc(-n2c(O)c(C=NC(CCS(C)=O)C(=O)O)c(=O)[nH]c2=S)cc1 (stereo not drawn),-,-,-,-,7.9µM,-
CCOP(=O)(OCC)/C(C#N)=C/c1cc(OC)ccc1OC,-,-,-,-,-,-
COCCCNC(=O)c1c(NC(=O)c2ccco2)n(Cc2ccccc2)c2nc3ccccc3nc12,-,-,-,-,-,-
O=C1C=CC2C3C(=O)N(c4ccccc4)C(=O)C3C1N2Cc1ccccc1 (stereo not drawn),-,.,.,-,.,-
NC(N)=NC(=O)c1nc(Cl)c(N)nc1N,-,-,16µM!,-,-,.
CC(C)(CO)CNC1CCCN(C2Cc3ccccc3C2)C1 (stereo not drawn),-,-,-,-,-,-
CCCCOP(=O)(OCCCC)C(Nc1ccccc1)c1ccc2c(c1)OCO2 (stereo not drawn),-,-,?,-,-,-
O=C1CC[C@@]2(O)C3Cc4ccc(O)c5c4C2(CCN3CC2CC2)[C@H]1O5 (stereo partly drawn),.,.,-,.,.,.
CC(=O)N1CC(=O)Nc2ccc(F)cc2C1c1ccccc1 (stereo not drawn),-,-,-,-,-,-
ClC1=C(Cl)C2(Cl)C3C(Cl)C=CC3C1(Cl)C2(Cl)Cl (stereo not drawn),-,.,-,-,40µM,.
Cc1nccn1-c1c([N+](=O)[O-])c(=O)n(C)c2ccccc12,-,-,-,-,3.2µM,-
Cc1cccc(NC(=O)Oc2ccc(Cl)c3cccnc23)c1,.,.,.,.,.,-
COc1ccc(S(=O)(=O)Nc2cc([N+](=O)[O-])ccc2OC)cc1,-,-,-,-,-,?
CCCc1cc(=O)oc2c3c(cc(OCC(=O)N4CCC[C@H]4C(=O)O)c12)OC(C)(C)CC3,-,.,-,-,-,-
COC(=O)C1=C(c2ccc(-c3ccccc3)c(F)c2)C[C@@H]2CC[C@H]1N2C(=O)NCC1CC1,-,.,20µM,-,-,-
Cn1c(=O)oc2cc(S(=O)(=O)Nc3cccc([N+](=O)[O-])c3)ccc21,-,-,?,-,-,-
O=C1NCN(c2ccccc2)C12CCNCC2,-,-,-,-,-,-[7.66 µM]
COc1ccc(NCC(=O)N2CCCC2)cc1Cl,-,-,-,-,-,-
Cc1nn(C(C)(C)C)c(C)c1/C=N/OC(=O)Nc1ccc(Cl)c(Cl)c1,-,-,-,-,-,2.8µM
O=C1NCN(c2ccccc2)C12CCN(CC1COc3ccccc3O1)CC2 (stereo not drawn),.,.,21µM,.,.,.
